PubChem BioAssay

Tests used:
[1] = test system: Human papillomavirus type 1a protein E7 (residues 44-93); assay: HPV1a E7 fragment binders on microarrays, primary screen, biochemical, small-molecule microarray, residues 44-93, 635 nm fluorescence (AID 1108); conditions: small-molecule microarray binding, fluorescence 635 nm; higher = more signal;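 also: E7 fragment applied at 1 µg/mL in TBST for 1 h at 4 C; score combines spot fluorescence with its signal to noise ratio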
[2] = modulators of HCV replicon luciferase signal, primary screen, HCV replication inhibitor project, Huh7 cells, luciferase reporter (AID 1109); conditions: 48 h, higher = more signal;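 also: huh7 hepatoma cells harbouring a luciferase neomycin HCV replicon reporter; luciferase luminescence as measure of HCV replicon replication; test concentration not given here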
[3] = target: Left-right determination factor 2 (Homo sapiens) (UniProt O00292); assay: LEFTY2 binders on small-molecule microarrays, primary screen, biochemical, small-molecule microarray, 635 nm fluorescence scan (AID 1110); conditions: LEFTY2 binding, higher = more signal
[4] = target: Calmodulin-1 (Homo sapiens) (UniProt P0DP23); assay: CALM1 binders on microarrays, EGTA buffer, profiling panel, biochemical, small-molecule microarray, Cy5-labelled CALM1 (AID 1111); conditions: Cy5-CALM1 binding fluorescence, higher = more signal;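 also: labelled calmodulin applied in Tris saline Tween buffer holding calcium plus EGTA and DTT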
[5] = target: Calmodulin-1 (Homo sapiens) (UniProt P0DP23); assay: calcium-bound CALM1 binders on microarrays, profiling panel, artefact control for SMM control-protein annotation, biochemical, small-molecule microarray, Cy5-labelled CALM1, plus calcium (AID 1112); conditions: Cy5-CALM1 binding fluorescence, higher = more signal;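 also: score merges spot fluorescence with signal to noise from triplicate slides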
[6] = small-molecule microarray binders of probe aWnt5a, primary screen, biochemical, biotinylated probe, 635/667 nm fluorescence (AID 1113); conditions: higher = more signal;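 also: score merges 667 nm fluorescence intensity with signal-to-noise per printed feature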
[7] = small-molecule microarray binders of probe aShh, primary screen, biochemical, biotinylated probe, 635/667 nm fluorescence (AID 1114); conditions: higher = more signal;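 also: probe is biotin-labelled aShh protein from a stem cell growth factor screen; measures binding of labelled protein to compounds printed on the slide; score merges feature fluorescence at 667 nm with signal-to-noise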
[8] = small-molecule microarray binders of probe aNog, primary screen, biochemical, biotinylated probe, 635/667 nm fluorescence (AID 1115); conditions: higher = more signal;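 also: probe is biotinylated aNog protein used at 0.15 µg/mL for 1 h at 4 C; z-score combines 667 nm fluorescence of each spot with its signal to noise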
[9] = target: Torsin-1A-interacting protein 1 (Homo sapiens) (UniProt Q5JTV8); assay: LAP1 binders from COS7 cell lysate, primary screen, small-molecule microarray, 635/667 nm fluorescence (AID 1116); conditions: COS7-hLAP1 lysate binding, 635 nm fluorescence, higher = more signal
[10] = target: Alpha-bungarotoxin (Bungarus multicinctus) (UniProt P60615); assay: alpha-bungarotoxin binders on microarray, profiling panel, artefact control for SMM control protein annotation, biochemical, small-molecule microarray, Alexa647 label, 635/667 nm fluorescence (AID 1117); conditions: alpha-BTX-A647 binding fluorescence, higher = more signal
Alpha-bungarotoxin (Bungarus multicinctus), sequence (P60615 whole entry, looked up): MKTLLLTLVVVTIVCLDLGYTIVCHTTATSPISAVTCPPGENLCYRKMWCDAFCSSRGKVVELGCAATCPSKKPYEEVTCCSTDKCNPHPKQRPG

Left-right determination factor 2 (Homo sapiens), sequence (O00292 whole entry, looked up): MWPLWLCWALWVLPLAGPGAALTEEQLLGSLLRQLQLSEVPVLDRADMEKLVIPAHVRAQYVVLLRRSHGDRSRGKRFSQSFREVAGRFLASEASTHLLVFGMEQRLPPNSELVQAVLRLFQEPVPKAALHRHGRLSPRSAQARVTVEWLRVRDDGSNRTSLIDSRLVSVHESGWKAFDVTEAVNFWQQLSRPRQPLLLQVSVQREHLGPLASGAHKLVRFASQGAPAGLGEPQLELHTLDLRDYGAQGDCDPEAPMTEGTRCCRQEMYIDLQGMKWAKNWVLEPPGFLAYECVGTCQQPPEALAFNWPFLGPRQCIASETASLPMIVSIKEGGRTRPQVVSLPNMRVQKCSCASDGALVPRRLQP
Torsin-1A-interacting protein 1 (Homo sapiens), sequence (Q5JTV8 whole entry, looked up): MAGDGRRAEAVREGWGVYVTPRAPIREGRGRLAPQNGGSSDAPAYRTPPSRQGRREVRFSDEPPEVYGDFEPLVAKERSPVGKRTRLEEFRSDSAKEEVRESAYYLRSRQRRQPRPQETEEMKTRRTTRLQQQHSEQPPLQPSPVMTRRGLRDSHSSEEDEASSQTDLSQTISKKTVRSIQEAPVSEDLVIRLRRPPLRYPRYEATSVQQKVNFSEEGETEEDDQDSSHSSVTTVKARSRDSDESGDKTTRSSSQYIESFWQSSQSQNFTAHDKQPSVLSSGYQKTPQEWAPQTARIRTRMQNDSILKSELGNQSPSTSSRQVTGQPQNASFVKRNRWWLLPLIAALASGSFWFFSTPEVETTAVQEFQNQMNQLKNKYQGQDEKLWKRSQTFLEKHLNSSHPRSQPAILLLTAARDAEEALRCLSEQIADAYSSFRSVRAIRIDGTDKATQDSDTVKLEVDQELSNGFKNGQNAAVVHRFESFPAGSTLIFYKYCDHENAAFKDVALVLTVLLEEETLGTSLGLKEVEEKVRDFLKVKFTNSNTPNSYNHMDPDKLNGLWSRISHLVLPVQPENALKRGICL

Row | SMILES | composite z-score [1] | z-score [2] | composite z-score [3] | composite z-score [4] | composite z-score [5] | composite z-score [6] | composite z-score [7] | composite z-score [8] | composite z-score [9] | composite z-score [10]
1 | CC1CC/C=C\[C@H]2OC34C=CCN(c5ccc6ccccc6c5)C(=O)[C@H]3N(C(CO)C(C)C)C(=O)[C@@H]4C2C(=O)O1 (stereo not given in full) | -0.546 | -0.957 | -0.854 | -0.822 | -0.419 | -0.169 | -0.164 | -0.267 | -0.203 | 0.462
2 | Cc1ccc(F)cc1S(=O)(=O)N[C@@H]1CCN(Cc2ccc(OC(C)C)cc2)C1 | -1.22 | -3.58 | 0.2 | -0.892 | -1.14 | -0.103 | -0.153 | 0.0771 | 0.224 | -0.688
3 | CC(=O)n1cc(C(O)C2C=CC3C(=O)N(Cc4ccccc4)C(=O)C3N2n2cnnc2)c2ccccc21 (stereo not given) | -0.179 | -1.49 | 0.0796 | 0.416 | -0.568 | -0.0721 | -0.0626 | -0.305 | 0.463 | 1.09
4 | COC(=O)[C@@]1(Cc2ccccc2)[C@H]2c3cc(C(=O)N4CCCC4)[nH]c3C[C@H]2CN1C(=O)c1ccccc1 | -1.89 | -0.151 | -0.632 | 0.677 | 0.705 | 0.0913 | -0.243 | 1.1 | 1.96 | -0.243
5 | C=CCC(OC(C)=O)[C@@H]1[C@@H](N(Cc2cc3ccccc3o2)C(=O)Cc2ccc(F)cc2)c2cc(OCCCO)ccc2N1C(=O)c1ccc2ccccc2n1 (stereo not given in full) | -0.221 | 0.476 | -0.139 | -0.408 | -0.12 | 0.0179 | -0.426 | 0.14 | -0.103 | 0.222
6 | CC(C)(C)OC(=O)CC[C@]1(C(=O)O)N=C(c2ccc(OCCCO)cc2)O[C@H]1c1ccccc1 | 0.138 | -0.733 | -0.369 | 0.76 | 1.05 | -0.096 | -0.0769 | -0.172 | 0.0522 | 0.574
7 | O=C1C2C=CC(C(O)c3cc(C(F)(F)F)cc(C(F)(F)F)c3)N(Nc3ccc([N+](=O)[O-])cc3)C2C(=O)N1c1ccccc1 (stereo not given) | 1.42 | -3.71 | 0.511 | 1.65 | 0.311 | 0.055 | -0.224 | 0.605 | 0.185 | 1.59
8 | COC(=O)[C@@]1(Cc2ccc(F)cc2)[C@H]2c3cc(C(=O)N4CCCC4)n(CCF)c3C[C@H]2CN1C(=O)c1ccccc1 | 1.13 | -1.43 | -0.359 | 2.74 | 1.32 | 1.04 | 1.79 | 2.99 | 2.42 | 0.602
9 | O=C1NCC(=O)N2[C@@H]1C[C@@H](C(=O)O)[C@H]2c1ccc(O)cc1 | 1.4 | 2.63 | 0.834 | 0.458 | -0.451 | -0.0758 | 0.123 | -0.36 | -0.0956 | 0.707
10 | CCOC(=O)C1=CC[C@@H](c2cc(Cl)ccc2Cl)N(S(=O)(=O)c2ccc(C)cc2)[C@H]1c1ccc(OC)cc1 | -0.157 | -2.23 | -0.658 | 0.379 | 0.379 | 0.374 | 0.898 | -0.412 | 0.417 | -0.369
11 | O=C1O[C@@H](c2ccccc2)[C@@H](c2ccccc2)N2[C@@H](c3ccc(O)cc3)[C@]3(C(=O)Nc4ccc(C#CCCO)cc43)[C@@H](C(=O)NC[C@H](O)c3ccccc3)[C@H]12 | 0.334 | 0.0035 | -1.87 | -0.282 | 0.374 | -0.243 | 0.057 | 1.4 | -0.138 | -0.588
12 | CCOC(=O)[C@H]1C/C=C/C[C@H](C(=O)OCC)C(=O)O[C@H]2[C@@H](OC)O[C@H](CO)[C@@H](OC(=O)Nc3ccc(OC)cc3)[C@@H]2OC1=O | 0.89 | -2.82 | 0.721 | 0.433 | 0.118 | 0.0395 | -0.0146 | 0.206 | 0.753 | 1.09
13 | CC(=O)NCCCC[C@@H]1NC(=O)[C@@H]2C[C@H](C(=O)O)[C@H](c3ccc(O)cc3)N2C1=O | -0.745 | 0.117 | -2.7 | -0.329 | 0.104 | -0.184 | -0.221 | -0.33 | -0.998 | -0.371
14 | CC=CC(O)C1C=CC2C(=O)N(C)C(=O)C2N1N1CCCCC1 (stereo not given) | 1.15 | 0.121 | 0.364 | 1.41 | 0.127 | 0.0559 | -0.151 | -0.39 | 0.923 | 1.1
15 | Cc1ccc(S[C@]2(C(=O)NC(C)C)CC(=O)N(C3Cc4ccccc4C3)[C@@H]2c2ccc(CO)cc2I)cc1 | -0.803 | -2.19 | -2.04 | -0.625 | -1.08 | -0.596 | -0.291 | -1.12 | -0.664 | -0.365
16 | CN(C)C(=O)[C@]1(CCC(=O)OC(C)(C)C)N=C(c2ccc(OCCCO)cc2)O[C@@H]1c1ccccc1 | 1.17 | 0.381 | 0.119 | 0.989 | 0.744 | 0.14 | 0.0793 | 0.289 | 2.76 | 0.654
17 | O=C1NC(=O)C2C1C=CC(C(O)c1c(F)cccc1Cl)N2Nc1ccccn1 (stereo not given) | -0.465 | -0.469 | 0.5 | -1.19 | -0.625 | 0.0108 | -0.0274 | -0.207 | 0.505 | -0.358
18 | COCCOC(=O)N1C(=O)[C@@]2(c3ccccc31)[C@H](C(=O)N1CCN(c3ncccn3)CC1)[C@H]1C(=O)O[C@H](c3ccccc3)[C@H](c3ccccc3)N1[C@@H]2c1ccc(OCCO)cc1 | 1.41 | -1.42 | 0.708 | 0.89 | 0.316 | -0.0944 | 0.0639 | 0.612 | 1.03 | 1.11
19 | CCOC(=O)C1=C[C@@H](c2ccccc2)N(S(=O)(=O)c2ccc(C)cc2)[C@H]1c1cccc(Cl)c1 | 0.242 | -1.81 | -0.0476 | 1.64 | 0.999 | 0.027 | -0.0289 | 0.568 | 2.5 | 2.25
20 | CN(C)CCCNC(=O)[C@@H]1c2ccccc2C(=O)N(Cc2ccc(OC(F)(F)F)cc2)[C@H]1c1ccc(CO)cc1 | 1.35 | -2.08 | -0.0765 | -0.226 | -0.919 | 0.0003 | 0.0278 | -0.309 | 0.724 | 0.243
21 | CN1C(=O)C2C=CC(C(O)C3CCCCC3)N(N3CCCCC3)C2C1=O (stereo not given) | 1.47 | -0.306 | 0.194 | 0.407 | -0.331 | 0.164 | 0.109 | 1.31 | 1.4 | 1.66
22 | C=C(CCCC)C(=O)CC[C@@H](OC(=O)c1cccnc1)c1ccccc1OCCO | -0.266 | -3.05 | -0.0055 | -1.11 | -1.07 | -0.091 | -0.138 | -0.117 | 0.684 | 0.583
23 | COC(=O)[C@@]1(Cc2ccccc2)[C@H]2c3cc(C(=O)N4CCCC4)n(Cc4ccsc4Br)c3C[C@H]2CN1C(=O)c1ccccc1 | 1.45 | -2.73 | -0.505 | 1.6 | 1.17 | 0.332 | -0.0789 | 1.99 | 0.545 | 1.23
24 | CCOC(=O)C1=CC[C@@H](c2ccccc2C(F)(F)F)N(S(=O)(=O)c2ccc(C)cc2)C1 | 0.648 | -2.98 | 0.613 | 2.07 | 1.07 | 0.274 | 0.584 | -0.395 | 1.5 | 1.49
25 | C[N+](C)(C)CCCC[C@@H]1NC(=O)[C@@H]2C[C@H](C(=O)O)[C@H](c3ccc(O)cc3)N2C1=O | -3.49 | 0.964 | -0.566 | -0.0386 | 0.305 | -0.197 | -0.141 | -0.359 | 0.136 | 0.0213
26 | COc1cc2c(cc1O)C(C)N(Cc1cc3c(cc1Br)OCO3)CC2 (stereo not given) | -1.15 | -0.0195 | -0.407 | 0.0966 | 0.201 | -0.0944 | -0.338 | -0.252 | 0.208 | -0.0712
27 | C=C(C(=O)CC[C@H](OC(=O)c1cccnc1)c1cccc(OCCO)c1)C(C)C | 0.074 | -3.63 | -0.507 | -1.21 | -1.58 | -0.124 | 0.0952 | 0.151 | 0.307 | -0.0234
